The record followed here is PubChem BioAssay (NCATS).

Results filed as inconclusive are left out. Activity calls are given as the source filed them. Calls follow the shape of the dose curve; as a rule, active = well fitted curve in the direction sought with a large enough effect; inconclusive = small, poorly fitted or top-dose-only effect, or another doubt; inactive = no such curve, though single readings can be large or run the other way.

The test is described as follows: HPAF-II 18hr Apoptosis Induction qHTS against the NCATS CANVASS Library (AID 1347360). The settings on record: HPAF-II caspase-3/7 luminescence; series mostly up to 46.1 µM. The text has this: Natural products and their derivatives continue to be wellsprings of nascent therapeutic potential. However, many laboratories have limited resources for biological evaluation, leaving their previously isolated or synthesized compounds largely or completely untested. To address this issue, the Canvass library of natural products was assembled (https://tripod.nih.gov/canvass), in collaboration with academic and industry researchers, for quantitative high-throughput screening (qHTS) across a diverse set of cell-based and biochemical assays. The pure (>85% purity by liquid chromatography/mass spectrometry [LC/MS]) Canvass library of 346 natural products were submitted by 45 academic laboratories and companies around the world. We collected pure natural products to circumvent deconvolution and structure elucidation due to time and resource limitations. The library was formatted into 1536-well plates and evaluated in 50 qHTS (in an 11-pnt concentration series) bioassays with broad scope of disease-relevant mechanisms. The resulting data set from 50 different assays was then systematically analyzed to identify overall trends and specific natural products with interesting biological activities. Reported herein are the results of each individual qHTS and their corresponding assay protocol. The Caspase-Glo (R) (Promega) is a homogeneous, luminescent assay that measures caspase activity. The detection substrate contains tetrapeptide sequence DEVD in an "add-mix-measure" format. The reagent generates a luminescent signal produced by a thermostable luciferase. The luminescence is proportional to the amount of caspase activity in the assay reaction. National Center for Advancing Translational Sciences (NCATS), Rockville, MD National Institute of Health (NIH), Bethesda, Maryland
Cancer Cell Apoptosis Assay 1. In a 1536 well, white solid bottom tissue culture plates (Corning 7494), HPAF-II cancer cells in DMEM + 10% FBS + 1% P/S media were dispensed in each well at a final concentration of 500 cells / well (5uL volume) using the Multidrop Combi (Thermo Fisher Scientific) dispenser. 2. Compounds were pin transferred (~23nL volume) via Wako Pin-tool (Wako Automation, Richmond VA) equipped with a 1536 pin head. The assay plates were treated with compounds in a concentration series with a final concentration range of 0.17nM to 103uM. 3. Doxorubicin was used as a control in a 16pnt titration (1mM; 1:2 dilution; 16-points; n = 2; column 3, rows 1 - 32) and was pin transferred via Wako Pin-tool equipped with a 1536 pin head. The final concentration range of doxorubicin is 0.1nM - 4uM. 4. The assay plates were incubated for 18 hours at 37 degrees C/5% CO2/95% Rh. 5. 3uL Caspase-Glo 3/7 (R) (Promega) detection reagent was then added to the assay plates (columns 2 - 48, rows 1 - 32) and incubated at room temperature, covered from light, for 15 min. 6. Luminescence signal was acquired via the ViewLux plate reader (PerkinElmer) using a clear filter, 20 second exposure and 2x binning settings.
(Quantitative high-throughput screening tests each substance at several concentrations.)
For the compound `CCCC[C@@H]1CC[C@H]2CCCC(CCC)N12` (stereo not given in full), the result was inactive.

In the case of `COC(=O)C1=C2Nc3ccccc3[C@@]23CCN2CC(C(C)=O)C1C[C@H]23` (stereo not given in full), the outcome was inactive.

Consider `C[C@]12CC(O)C3[C@@H](CCC4C[C@@H](O)CC[C@@]43CO)[C@@]1(O)CCC2C1=CC(=O)OC1` (stereo not given in full), for which the call was inactive.

For `NCCc1ccccc1`, the result was inactive.

`O=C(c1ccccc1O)c1[nH]c(Cl)c(Cl)c1-n1c(C(=O)c2ccccc2O)cc(Cl)c1Cl`: the outcome was inactive.

On to `COc1ccc2c3c([nH]c2c1)C(C)=NCC3`, for which the compound was classed as inactive.

For the compound `CC(=O)N[C@H]1CCN2CCC[C@H]12`, the compound was called inactive.

Take `CN1C(=O)[C@]23CC4C(C)(C)[C@@]5(C[C@@]41CN2CC[C@@]3(C)O)C(=O)Nc1c5ccc2c1OC=CC(C)(C)O2` (stereo not given in full): the outcome was inactive.

`CN(C)Cc1c[nH]c2ccccc12`: the outcome was inactive.

`COc1ccc2c(c1)[nH]c1c(C)nccc12`: the call was inactive.

For the compound `CC[N@@+]1([O-])C[C@]2(C)CC[C@@H](O)[C@@]34C5C[C@H]6CC[C@@]5(C(C[C@H]23)C41)[C@H](O)[C@@]6(O)CO` (stereo not given in full), the result was inactive.

In the case of `CO[C@H](c1ccccc1)[C@H]1NC(=O)C(C)NC(=O)C(C[C@@H](C)CO)N(C)C(=O)[C@@H](C(O)c2cn(C(C)(C)C3CO3)c3ccccc23)NC(=O)C(C(C)C=C(C)C)NC(=O)C(CC(C)C)N(C)C(=O)C(C(C)C)NC1=O` (stereo not given in full), the result was inactive.

In the case of `CNCCc1c[nH]c2ccccc12`, the outcome was inactive.

Regarding `CO[C@@H](/C=C/CC/C=C/C(=O)O)[C@@H](O)[C@H](C)/C=C(\C)[C@@H](O)[C@H](C)C(=O)CCCC1CC(=O)NC(=O)C1`, the compound was classed as inactive.

Take `CCC(=O)CCCCC[C@@H]1NC(=O)[C@H]2CCCCN2C(=O)[C@H]([C@@H](C)CC)NC(=O)[C@H](Cc2cn(OC)c3ccccc23)NC1=O`: the compound was called inactive.

Consider `C=C1[C@@H](C)[C@H]2[C@H](Cc3ccccc3)NC(=O)[C@]23OC(=O)/C=C/[C@H](O)CCC[C@@H](C)C/C=C/[C@H]3[C@@H]1O`, for which the call was inactive.

On to `c1ccc2c3c([nH]c2c1)CNCC3`, for which the call was inactive.

Regarding `CNCCc1ccccc1`, the compound was classed as inactive.

For the compound `CCN1C[C@]2(C)CC[C@@H](O)[C@]34C1[C@H](C[C@H]23)C12CCC(CC14)[C@](O)(CO)[C@H]2O` (stereo not given in full), the result was inactive.

As for `CC1=CC2CC[C@@H]3[C@@H](C)C[C@H](C)[C@@H](C1)N23` (stereo not given in full), the compound was called inactive.

As to `CO[C@@H](/C=C/CC/C=C/C(=O)O)[C@@H](O)[C@H](C)[C@@H](O)/C(C)=C/[C@H](C)C(=O)CCCC1CC(=O)NC(=O)C1`, the compound was classed as inactive.

Regarding `CNCCc1ccc(O)cc1`, the outcome was inactive.

`CCN1C[C@]2(C)CC[C@H](O)[C@]34C1C(C[C@H]23)[C@@]12CC[C@H](CC14)[C@](O)(COC(=O)c1ccc(OC)c(OC)c1)[C@H]2O` (stereo not given in full): the compound was classed as inactive.

`CC=C1CN(C=O)[C@H]2C[C@@H]1[C@@H](C(=O)OC)[C@@]13CCOC21Nc1ccccc13` (stereo not given in full): the compound was called inactive.

`CC[C@@H]1CN2CC[C@@]3(O)C(=Nc4cccc(OC)c43)[C@@H]2C[C@@H]1/C(=C\OC)C(=O)OC`: the compound was classed as inactive.

Turning to `C/C=C1/CN2CC[C@]34C(=Nc5ccccc53)[C@@H]2C[C@@H]1[C@H]4C(=O)OC`, the call was inactive.

As for `CCCCC[C@@H]1OC(=O)[C@@H](C)N(C)C(=O)[C@H](CCCCC)OC(=O)C(C)N(C)C(=O)[C@H](CCCCC)OC(=O)[C@@H](C)N(C)C(=O)[C@H](CCCCC)OC(=O)C(C)N(C)C1=O` (stereo not given in full), the outcome was inactive.

Consider `CCC[C@H]1CC[C@H]2[C@H](C)CCC[C@H]2N1`, for which the compound was classed as inactive.

For the compound `CC1=CC(=O)C2=C(C)C[C@H](O)[C@@H]3[C@H](OC(=O)[C@@H]3C)[C@@H]12`, the compound was called inactive.

For the compound `COc1ccc(C23Oc4cc(OC)cc(OC)c4[C@](O)([C@H](c4ccccc4)C2C(=O)NCCCCNC(=O)c2ccccc2)[C@@H]3O)cc1` (stereo not given in full), the call was inactive.
